# This is part of a sample that, as a whole, favours compounds with a hit. Of some 83,000 tested, about 20% had one in any assay.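 Cell lines were cultured in 96-well plates, exposed to a single compound concentration, and assessed for percent growth 48 hours later.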 Values without a mark were called inactive. Calls of active or inactive are those of the source. How the source made its calls: active means growth percent below 10; inactive means the rest.
# What was measured:
# Test in all cases: NCI-60 one-dose screen, 48 h (100 = growth as untreated, 0 = no growth, -100 = all killed)
# Conditions in all cases: 10 µM unless noted
# [1] = tested on: RPMI-8226 leukemia
# [2] = tested on: OVCAR-8 ovarian
# [3] = tested on: OVCAR-5 ovarian
# [4] = tested on: OVCAR-4 ovarian
# [5] = tested on: SK-OV-3 ovarian
# [6] = tested on: IGROV1 ovarian
# [7] = tested on: OVCAR-3 ovarian
# [8] = tested on: HS 578T breast
# [9] = tested on: NCI/ADR-RES ovarian
# [10] = tested on: T-47D breast
Structure (SMILES),growth [1],growth [2],growth [3] [%],growth [4] [%],growth [5] [%],growth [6],growth [7],growth [8] [%],growth [9],growth [10] [%]
Cc1cccc2nc3c(n12)C(=O)C(=O)c1ccccc1-3,44.9%,46.9%,104,83.1,79.5,44.7%,54%,75.2,50.3%,62.5
NS(=O)(=O)c1ccc(-n2nc(-c3ccccc3)ccc2=O)cc1,109%,101%,113,117,99.6,72.3%,112%,106,103%,93.8
O=CN1N=C(c2ccc(F)cc2)CC1c1cccc(Nc2ccnc3cc(C(F)(F)F)ccc23)c1 (stereo not given),24.6%,41.5%,95.2,41,69.1,67.9%,59.8%,73.5,47.4%,26.4
Nc1c(C(=O)Nc2ccccn2)sc2nc3c(cc12)CCCCCC3,5.43% (active),19.3%,46.6,23.6,19,28.9%,-44.5% (active),18.9,18.8%,23.4
COc1cc(C(=O)N2CCN(c3ccccc3OC)CC2)c(NC(=O)c2cnccn2)cc1OCc1ccccc1,65.9%,91.1%,90.8,79,90.2,63.9%,92.7%,103,78.9%,66.8
NC(N)=NC(N)=Nc1cc2ccccc2c2ccccc12,-15.4% (active),45%,57.3,45.8,59.8,17.2%,63.2%,46.5,80.4%,30.2
C=C(C)[C@@H]1CC[C@]2(C(=O)O)CC[C@]3(C)[C@H](CC[C@@H]4[C@@]5(C)C[C@@H](CC#Cc6ccc(Cl)cc6)C(=O)C(C)(C)[C@@H]5CC[C@]43C)[C@@H]12,22.5%,48.1%,70.9,29.1,61.5,70.1%,46.6%,55.3,71.7%,39.4
COc1cc(/C=N/Nc2nc(-c3ccc(F)cc3)c(C#N)c(N3CCOCC3)n2)ccc1O,87.1%,89.8%,107,89.8,102,96.7%,103%,102,102%,93.6
Cc1[nH]c2ncnc(Oc3ccc(NC(=O)Nc4ccc(Cl)c(C(F)(F)F)c4)cc3)c2c1C,44.7%,52%,98,90.1,91.9,54.6%,56.3%,73.8,64.5%,36.9
O=C(CN1N=C(c2ccc(F)cc2)CCC1=O)Nc1nc2ccccc2s1,26.8%,-43% (active),16.9,35.4,73.5,-49.5% (active),-40.6% (active),67.6,6.92% (active),83.3
Cc1ccc(C2=N[C@H]3CCC[C@@H]3N(c3ccccc3)C(C(Cl)Cl)=N2)cc1,111%,113%,91.3,96.9,111,98.7%,103%,100,97.9%,106
Nc1c(C(=O)Nc2ccccc2)sc2nc3c(cc12)CN(C(=O)OCc1ccccc1)CC3,53.1%,68.9%,91.7,75.4,43.7,56.4%,16%,53.5,45.6%,68.2
N#Cc1c(-c2ccc(F)cc2)nc(N/N=C/c2c[nH]c3ccccc23)nc1N1CCOCC1,33.5%,58%,94.8,80.4,92.6,65.1%,65.9%,34.4,61%,76.4
